In PubChem BioAssay:
Calls of active or inactive are those of the source.

Legend:
[1] = tested on: PRMT1 (protein arginine N-methyltransferase 1); assay: PRMT1 binders on small-molecule microarrays, primary screen, biochemical, small-molecule microarray, 635 nm fluorescence (AID 1088); conditions: small-molecule microarray binding, higher = more signal;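 further: binding of Prmt1 protein to compounds spotted on small-molecule microarray slides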
[2] = yeast growth modulation, basal conditions, primary screen, YJM789 clinical isolate, OD600, 24 h (AID 1089);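 further: growth of clinical yeast isolate S. cerevisiae YJM 789 seeded 1000 cells per well; test concentration not given here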; conditions: S. cerevisiae YJM789 growth, higher = more signal, called active from +8 up or from −8 down
[3] = fission yeast growth modulation, primary screen, strain 972, OD600, 24 h, no modulator (AID 1090);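 further: basal condition with compound alone and no growth modifier present; test concentration not given here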; conditions: S. pombe 972 growth, higher = more signal, called active from +8 up or from −8 down
[4] = S. cerevisiae growth modulation with rapamycin, primary screen, strain BY4716, OD600, 96 h (AID 1091); conditions: higher = more signal, called active from +8 up or from −8 down; further: test concentration not given here
[5] = molecular target: Torsin-1A-interacting protein 2 (Homo sapiens) (UniProt Q8NFQ8); assay: LULL1 binders on small-molecule microarray, primary screen, cell lysate, human LULL1 lysate, 635/667 nm fluorescence (AID 1092); conditions: hLULL1 lysate binding, 635 nm fluorescence, higher = more signal;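 further: probe is lysate of COS7 cells overexpressing human LULL1; score merges per-feature 667 nm fluorescence with signal-to-noise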
[6] = E. coli growth modulation, two-sided OD650, primary screen, E. coli filamentation project, strain DRC41, 24 h (AID 1093); conditions: OD650, 24 h, higher = more signal, called active from +8 up or from −8 down;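 further: MC1000 strain lacking acrAB efflux and sulA so SOS filamentation is blocked; test concentration not given here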
[7] = small-molecule microarray binders of probe aLefty2, primary screen, biochemical, biotinylated probe, 635/667 nm fluorescence (AID 1094); conditions: higher = more signal;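 further: score merges spot fluorescence near 667 nm with spot signal-to-noise ratio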
[8] = tested on: Noggin (protein binding on small-molecule microarray); assay: Noggin binders on small-molecule microarray, primary screen, biochemical, 635/667 nm fluorescence (AID 1095); conditions: 635 nm fluorescence, higher = more signal;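 further: score merges 667 nm feature fluorescence with signal to noise over triplicate slides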
[9] = molecular target: Neurogenic locus notch homolog protein 3 (Homo sapiens) (UniProt Q9UM47); assay: NOTCH3 binders on small-molecule microarray, primary screen, biochemical, 635/667 nm fluorescence (AID 1096); conditions: NOTCH3 binding, 635 nm fluorescence, higher = more signal
[10] = small-molecule microarray binders of probe aEGFR, primary screen, biochemical, biotinylated probe, 635/667 nm fluorescence (AID 1097); conditions: higher = more signal;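 further: probe is a biotinylated anti-EGFR antibody binding compounds printed on slides; score combines fluorescence near 667 nm and signal to noise of each spot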

Sequence of Torsin-1A-interacting protein 2 (Homo sapiens) (Q8NFQ8 whole entry, looked up): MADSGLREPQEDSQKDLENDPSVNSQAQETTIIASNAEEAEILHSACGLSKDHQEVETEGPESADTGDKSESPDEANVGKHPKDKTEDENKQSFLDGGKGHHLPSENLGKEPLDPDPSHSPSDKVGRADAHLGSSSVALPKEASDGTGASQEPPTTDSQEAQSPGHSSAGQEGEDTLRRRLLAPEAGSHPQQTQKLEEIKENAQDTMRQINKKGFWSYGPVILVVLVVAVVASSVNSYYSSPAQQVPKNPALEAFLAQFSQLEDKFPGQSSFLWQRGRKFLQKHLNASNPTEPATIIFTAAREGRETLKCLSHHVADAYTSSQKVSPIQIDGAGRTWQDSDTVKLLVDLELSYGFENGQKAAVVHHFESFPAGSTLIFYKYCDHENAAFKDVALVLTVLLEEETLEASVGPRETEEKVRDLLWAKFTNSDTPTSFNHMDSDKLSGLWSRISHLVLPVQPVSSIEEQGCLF
Sequence of Neurogenic locus notch homolog protein 3 (Homo sapiens) (Q9UM47 whole entry, looked up): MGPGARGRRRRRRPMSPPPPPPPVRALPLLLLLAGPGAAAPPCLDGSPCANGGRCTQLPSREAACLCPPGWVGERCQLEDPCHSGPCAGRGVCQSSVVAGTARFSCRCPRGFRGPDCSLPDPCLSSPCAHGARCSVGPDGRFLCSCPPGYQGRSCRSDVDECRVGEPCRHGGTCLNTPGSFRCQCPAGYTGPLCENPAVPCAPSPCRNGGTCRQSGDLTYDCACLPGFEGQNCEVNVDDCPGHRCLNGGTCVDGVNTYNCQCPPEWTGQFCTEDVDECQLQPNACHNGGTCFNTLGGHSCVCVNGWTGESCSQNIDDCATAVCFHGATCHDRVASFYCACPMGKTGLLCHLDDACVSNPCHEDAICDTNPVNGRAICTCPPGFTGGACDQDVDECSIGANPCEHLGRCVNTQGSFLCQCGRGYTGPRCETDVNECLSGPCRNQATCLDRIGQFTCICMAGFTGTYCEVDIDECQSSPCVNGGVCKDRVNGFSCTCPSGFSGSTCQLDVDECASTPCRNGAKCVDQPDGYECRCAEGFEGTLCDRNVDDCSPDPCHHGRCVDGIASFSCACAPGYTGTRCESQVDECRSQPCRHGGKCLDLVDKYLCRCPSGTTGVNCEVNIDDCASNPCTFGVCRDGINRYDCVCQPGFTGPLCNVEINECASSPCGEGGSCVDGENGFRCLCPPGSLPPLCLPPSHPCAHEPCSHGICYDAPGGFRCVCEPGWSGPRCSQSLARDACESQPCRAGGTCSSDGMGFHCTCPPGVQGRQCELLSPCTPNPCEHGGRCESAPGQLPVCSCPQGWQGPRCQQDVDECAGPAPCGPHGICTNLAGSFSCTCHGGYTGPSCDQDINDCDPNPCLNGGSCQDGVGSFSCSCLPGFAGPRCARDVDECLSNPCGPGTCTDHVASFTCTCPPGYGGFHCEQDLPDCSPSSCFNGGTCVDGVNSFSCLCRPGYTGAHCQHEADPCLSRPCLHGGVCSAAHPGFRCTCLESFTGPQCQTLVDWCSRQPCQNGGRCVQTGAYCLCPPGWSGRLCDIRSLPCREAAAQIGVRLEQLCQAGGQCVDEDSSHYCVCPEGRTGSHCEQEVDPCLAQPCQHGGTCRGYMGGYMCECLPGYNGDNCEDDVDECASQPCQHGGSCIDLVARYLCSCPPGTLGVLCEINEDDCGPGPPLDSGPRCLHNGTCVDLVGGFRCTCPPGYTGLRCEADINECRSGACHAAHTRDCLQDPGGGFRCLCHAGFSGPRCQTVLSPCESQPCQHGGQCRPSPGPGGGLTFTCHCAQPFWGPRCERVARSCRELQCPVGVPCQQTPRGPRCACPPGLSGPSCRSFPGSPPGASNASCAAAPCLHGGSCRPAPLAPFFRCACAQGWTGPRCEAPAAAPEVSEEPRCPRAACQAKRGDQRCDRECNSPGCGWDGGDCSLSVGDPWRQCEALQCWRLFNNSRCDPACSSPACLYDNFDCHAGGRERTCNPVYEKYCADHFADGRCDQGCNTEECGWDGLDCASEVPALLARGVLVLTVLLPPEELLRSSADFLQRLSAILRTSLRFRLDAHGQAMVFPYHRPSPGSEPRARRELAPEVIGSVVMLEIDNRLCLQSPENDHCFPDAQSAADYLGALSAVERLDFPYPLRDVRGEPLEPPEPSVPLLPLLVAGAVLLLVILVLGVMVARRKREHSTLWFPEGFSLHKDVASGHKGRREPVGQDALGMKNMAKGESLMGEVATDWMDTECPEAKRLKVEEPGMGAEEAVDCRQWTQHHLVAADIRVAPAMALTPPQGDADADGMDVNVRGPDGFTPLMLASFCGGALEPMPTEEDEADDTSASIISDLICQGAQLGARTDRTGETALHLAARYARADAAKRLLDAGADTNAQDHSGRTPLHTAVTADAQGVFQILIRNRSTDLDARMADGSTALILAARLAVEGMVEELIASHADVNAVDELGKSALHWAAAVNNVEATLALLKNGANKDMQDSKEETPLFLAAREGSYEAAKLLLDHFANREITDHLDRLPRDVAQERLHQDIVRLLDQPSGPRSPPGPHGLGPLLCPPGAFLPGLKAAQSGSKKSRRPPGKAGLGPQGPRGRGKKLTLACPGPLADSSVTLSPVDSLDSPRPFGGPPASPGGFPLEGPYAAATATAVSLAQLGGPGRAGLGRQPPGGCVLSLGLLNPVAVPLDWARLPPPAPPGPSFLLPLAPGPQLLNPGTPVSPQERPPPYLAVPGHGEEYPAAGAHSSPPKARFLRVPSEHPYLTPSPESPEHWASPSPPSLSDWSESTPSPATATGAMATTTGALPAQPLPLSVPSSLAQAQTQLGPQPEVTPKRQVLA

SMILES | composite z-score [1] | z-score [2] | z-score [3] | z-score [4] | composite z-score [5] | z-score [6] | composite z-score [7] | composite z-score [8] | composite z-score [9] | composite z-score [10]
COc1ccc(CCNC(=O)[C@@H]2c3ccccc3C(=O)N(Cc3ccc(OC(F)(F)F)cc3)[C@H]2c2ccc(CO)cc2)cc1 | 1.55 | -0.392 (inactive) | -0.51 (inactive) | -0.0066 (inactive) | 2.48 | -0.652 (inactive) | -0.169 | 0.54 | 0.342 | -0.0967
CO[C@H]1O[C@H](CO)[C@@H](OC(=O)Nc2ccc3c(c2)OCO3)[C@H](OC(=O)Nc2ccccc2)[C@H]1OC(=O)Nc1ccccc1 | 1.54 | 1.67 (inactive) | 0.383 (inactive) | 1.76 (inactive) | 3.4 | -0.703 (inactive) | -0.0702 | 0.704 | 1.15 | -0.0354
CC1CC/C=C\[C@H]2OC34C=CCN(Cc5ccccc5)C(=O)[C@H]3N(CCCCCO)C(=O)[C@@H]4C2C(=O)O1 (stereo not given in full) | -0.822 | 0.0898 (inactive) | 0.0077 (inactive) | -0.506 (inactive) | -0.259 | -0.964 (inactive) | -0.166 | -1.07 | -0.629 | -0.206
C=CCC(OC(C)=O)[C@@H]1[C@@H](N(Cc2ccc(-c3ccccc3)cc2)C(=O)Cc2ccc(OC)cc2)c2cc(OCCCO)ccc2N1C(=O)c1ccc2ccccc2n1 (stereo not given in full) | -0.298 | -1.15 (inactive) | -0.832 (inactive) | -0.551 (inactive) | 1.02 | 0.374 (inactive) | 0.0171 | -0.49 | 0.0617 | -0.0784
COCCOC(=O)N1C(=O)[C@@]2(c3ccccc31)[C@H](C(=O)Nc1nc3ccccc3s1)[C@H]1C(=O)O[C@H](c3ccccc3)[C@H](c3ccccc3)N1[C@@H]2c1ccc(OCCO)cc1 | 1.54 | 1.13 (inactive) | 1.36 (inactive) | 3.37 (inactive) | 3.23 | 1.07 (inactive) | -0.0767 | 1.76 | 1.13 | -0.0581
Cc1ccc(S[C@]2(C(=O)NCc3ccccc3)CC(=O)N(Cc3ccccc3)[C@@H]2c2ccc(CO)cc2)cc1 | 1.55 | -0.349 (inactive) | -0.288 (inactive) | -0.0702 (inactive) | 3.04 | -0.927 (inactive) | -0.001 | -0.9 | -0.91 | -0.272
N#Cc1ccc(NN2C(C(O)c3cccs3)C=CC3C(=O)N(c4ccccc4)C(=O)C32)cc1 (stereo not given) | 0.843 | -1.34 (inactive) | 1.73 (inactive) | 2.72 (inactive) | 3.35 | -0.445 (inactive) | -0.0768 | -0.187 | 0.708 | -0.0357
O=C1O[C@@H](c2ccccc2)[C@@H](c2ccccc2)N2[C@@H](c3ccc(OCCO)cc3)[C@]3(C(=O)Nc4ccccc43)[C@@H](C(=O)Nc3nc4ccccc4s3)[C@H]12 | 1.53 | 1.46 (inactive) | 1.15 (inactive) | 2.44 (inactive) | 3.34 | 0.344 (inactive) | 0.321 | 1.3 | 1.11 | 0.224
CCC[C@@H]1C=C(C(=O)O)[C@H](c2ccc(C)cc2)N1S(=O)(=O)c1ccc(C)cc1 | 0.844 | -0.545 (inactive) | 0.249 (inactive) | -0.34 (inactive) | 3.68 | -0.499 (inactive) | 0.0943 | -0.327 | 0.62 | 0.0992
C=C(CCCC)C(=O)CC[C@H](OC(=O)c1cccnc1)c1cccc(OCCO)c1 | 1.3 | 1.61 (inactive) | -0.86 (inactive) | 1.13 (inactive) | 1 | 0.241 (inactive) | -0.141 | 0.257 | -0.139 | -0.0818
CC(C)(C)OC(=O)CC[C@@]1(C(=O)O)N=C(c2ccc(OCCCO)cc2)O[C@@H]1c1ccccc1N=[N+]=[N-] | 1.15 | 0.949 (inactive) | 0.419 (inactive) | -0.286 (inactive) | 2.15 | 0.484 (inactive) | 0.553 | -0.569 | 0.104 | 0.325
O=C1N(CCS(=O)(=O)c2ccccc2)c2ccccc2C[C@@]12COC(c1ccc(OCCCO)cc1)=N2 | 1.47 | 0.631 (inactive) | -1.07 (inactive) | 1.14 (inactive) | 2.9 | -0.405 (inactive) | 0.456 | 0.75 | 1.07 | 0.242
O=C1C2C=CC(C(O)c3ccc(B(O)O)cc3)N(Nc3ccccc3)C2C(=O)N1c1ccccc1 (stereo not given) | -0.592 | 0.428 (inactive) | -4.7 (inactive) | 0.642 (inactive) | 0.935 | -1.2 (inactive) | 0.229 | -1.11 | -0.085 | -0.041
CC(=CC1CCCCC1)[C@@H](NC(=O)c1ccc(C(F)(F)F)cc1)c1ccc(-c2ccccc2)cc1 | -0.211 | 0.537 (inactive) | -0.91 (inactive) | -0.938 (inactive) | -0.192 | -1.33 (inactive) | 0.0943 | 0.0323 | -0.779 | 0.0353
Cc1ccc(S[C@]2(C(=O)NCC(C)C)CC(=O)N(Cc3ccccc3)[C@@H]2c2ccc(CO)cc2I)cc1 | 1.3 | -1.29 (inactive) | -0.927 (inactive) | 1.66 (inactive) | 2.55 | 0.0384 (inactive) | 0.124 | 0.8 | 0.905 | 0.0537
